Bioassay records as filed in PubChem BioAssay.
Rows were chosen to be rich in hits. Some 7.9% of all compounds tested hit in one or more screens of this group.
MITF inh: MITF inhibition | TRPM1 promoter luciferase, luminescence, 24 h | inhibition, % (no concentration beside the values) | actives 0.28% (n = 37,000) | AID 2240; in the data active = inhibition above about 85%; inconclusive = no clear call, values can overlap the other calls; inactive = below about 68%;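 note: human melanocyte line stably carrying TRPM1 promoter luciferase reporter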
Shh pathway inh: blocks Sonic Hedgehog signaling. Shh-LIGHT2 Gli-luciferase reporter, 30 h. inhibition, % (test concentration not listed). actives 2.1% (n = 22,000);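 active = mean inhibition across valid replicates above about 65%, limit read from the data; inconclusive = mean under the limit, yet half or more replicates past it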;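 note: pathway switched on by Shh-conditioned medium diluted 1 in 25 in low serum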
NOMO-1 viab: STK33 inhibitor candidate reducing NOMO-1 cell viability | actives 7.5% (n = 37,000) | NOMO-1 AML viability, CellTiter-Glo luminescence, 72 h | inhibition, % (concentration not given with the values); in the data active = inhibition above about 80%; inconclusive = no clear call, values can overlap the other calls
The depositor's hits bear a star; ? = inconclusive; . = no result shown.

SMILES | MITF inh | Shh pathway inh | NOMO-1 viab
C[C@H](CO)N1C[C@H](C)[C@@H](CN(C)Cc2ccc(C(=O)O)cc2)Oc2c(NC(=O)Nc3ccc(F)cc3)cccc2C1=O | 5.1 | . | 2.6
O=C(CC1(O)C(=O)N(Cc2ccccc2)c2ccc(Br)cc21)c1ccc2c(c1)OCCO2 (stereo not given) | 4.7 | . | 4.9
C[C@@H]1CN([C@@H](C)CO)C(=O)c2cc(NC(=O)Nc3ccc(C(F)(F)F)cc3)ccc2O[C@@H]1CN(C)C(=O)Nc1ccc(F)cc1 | 50.7 | 57.1 | 112.6*
Cn1c(SCC(N)=O)nnc1-c1cccc(Cl)c1 | -22.7 | . | -1.4
COc1ccc(NC(=O)c2ccccc2NC(=O)COc2ccc([N+](=O)[O-])cc2)cc1 | -14.0 | . | -15.9
CCCC(=O)Nc1ccc(N)cc1 | -0.3 | . | -25.3
C[C@H]1CN([C@@H](C)CO)C(=O)c2cc(NC(=O)Nc3ccc4c(c3)OCO4)ccc2O[C@H]1CN(C)C(=O)NC1CCCCC1 | -14.7 | -3.5 | 8.8
COc1ccc(C)cc1NC(=O)CN(c1ccc(Cl)cc1)S(C)(=O)=O | 24.7 | . | 32.9
COc1ccc(NC(=O)C(C(=O)Nc2ccc(OC)cc2)C23CC4CC(CC(C4)C2)C3)cc1 | 1.4 | -28.6 | 47.8
C[C@@H]1CN([C@H](C)CO)C(=O)c2cc(NC(=O)Cc3cn(C)c4ccccc34)ccc2O[C@@H]1CN(C)C(=O)Nc1cccc2ccccc12 | -14.0 | 20.7 | 98.8*
COc1ccc(NC(=O)Nc2cccc3c2O[C@H](CN(C)C(=O)Nc2c(C)noc2C)[C@H](C)CN([C@H](C)CO)C3=O)cc1 | 10.8 | -25.0 | -2.7
N#CCC(c1ccccc1)c1ccccc1 | 6.4 | . | -4.5
CCn1c2c(c3cc(Br)ccc31)CCCC2=O | -8.0 | 8.3 | 23.6
C[C@@H]1CN([C@@H](C)CO)C(=O)c2cccc(N(C)C)c2O[C@@H]1CN(C)Cc1ccc(C(=O)Nc2ccccc2N)cc1 | 12.2 | . | 127.7*
C[C@@H]1CN([C@@H](C)CO)C(=O)Cc2cc(NS(=O)(=O)c3ccc(Cl)cc3)ccc2O[C@@H]1CN(C)CC1CCCCC1 | -9.4 | -3.3 | 101.6*
CS(=O)(=O)N(CC(=O)Nc1ccc(Cl)c(Cl)c1)c1ccc(Br)cc1 | 115.9* | . | 114.5*
O=C1C(=O)N(Cc2cccnc2)C(c2ccccn2)C1C(=O)c1cccs1 (stereo not given) | -1.8 | . | 47.5
Cc1ccc(C)c(NC(=O)CCn2cnc3ccccc3c2=O)c1 | -4.0 | . | 1.4
COc1ccc(OCC(O)Cn2nc(C)cc2C)cc1 (stereo not given) | 2.1 | -8.4 | 8.3
Cc1nc(-c2ccncc2)nc(NCCNc2cc(C(F)(F)F)ccn2)c1Cl | -0.1 | -32.1 | 9.2
C[C@@H]1O[C@@H](O[C@H]2[C@H](O[C@H]3CC[C@@]4(C)C(CC[C@]5(C)C4C=C[C@]46OC[C@@]7(CCC(C)(C)C[C@H]74)[C@@H](O)C[C@]65C)[C@]3(C)CO)O[C@H](CO)[C@@H](O)[C@@H]2O[C@@H]2O[C@H](CO)[C@@H](O[C@@H]3O[C@@H](C)[C@H](O)[C@@H](O)[C@H]3O)[C@H](O)[C@H]2O)[C@H](O)[C@H](O)[C@H]1O (stereo not given in full) | . | 103.6* | .
CC(C)(C)c1ccc(OCC(=O)Nc2ccc(C(=O)Nc3ccccc3C(=O)O)cc2)cc1 | -7.6 | . | -3.0
C[C@@H]1CN([C@H](C)CO)C(=O)c2cccc(NS(=O)(=O)c3ccc(Cl)cc3)c2O[C@@H]1CN(C)C(=O)Nc1ccc(C(F)(F)F)cc1 | 28.1 | -13.1 | 37.9
COc1ccc(S(=O)(=O)Nc2ccc3c(c2)CC(=O)N([C@@H](C)CO)C[C@H](C)[C@@H](CN(C)Cc2ccc(-c4ccccc4)cc2)O3)cc1 | 43.0 | 16.7 | 124.9*
CSC1=C(C#N)C(=O)NC(c2ccc(Cl)cc2)S1 (stereo not given) | 6.4 | 0.0 | 115.7*
SMILES | MITF inh | Shh pathway inh | NOMO-1 viab
C[C@@H]1CN([C@H](C)CO)C(=O)Cc2cc(NC(=O)Nc3cccc4ccccc34)ccc2O[C@@H]1CN(C)Cc1ccc(Oc2ccccc2)cc1 | 14.1 | 35.3 | 110.5*
C[C@@H]1CN([C@@H](C)CO)C(=O)c2cc(NC(=O)Nc3ccc(C(F)(F)F)cc3)ccc2O[C@H]1CN(C)Cc1ccc(C(F)(F)F)cc1 | 10.4 | . | 116.6*
C[C@H](CO)N1C[C@H](C)[C@H](CN(C)C(=O)Nc2ccccc2)Oc2ccc(N(C)C)cc2CC1=O | -3.8 | -0.1 | 25.1
O=C(CN1C(=O)c2cccc3cccc1c23)Nc1ccccc1C(=O)N1CCOCC1 | -3.3 | . | -10.3
C[C@H](CO)N1C[C@H](C)[C@@H](CN(C)C(=O)Nc2ccc(F)cc2)Oc2ccc(NC(=O)CCN3CCOCC3)cc2C1=O | 3.2 | -15.3 | -10.1
Cc1ccc(S(=O)(=O)N(C)C[C@@H]2Oc3ccc(NC(=O)Cn4cnnn4)cc3C(=O)N([C@@H](C)CO)C[C@@H]2C)cc1 | -4.9 | . | 9.1
Cc1ccc2oc(-c3cc(NC(=O)COc4ccccc4)ccc3Cl)nc2c1 | -20.7 | . | 22.4
COc1ccc(S(=O)(=O)N(C)C[C@@H]2Oc3ccc(NS(=O)(=O)c4cn(C)cn4)cc3CC(=O)N([C@@H](C)CO)C[C@@H]2C)cc1 | -17.3 | -33.4 | 11.8
C[C@@H]1CN([C@@H](C)CO)C(=O)c2cccc(NC(=O)Nc3ccc(C(F)(F)F)cc3)c2O[C@@H]1CN(C)C(=O)Nc1cccc2ccccc12 | 7.7 | -4.6 | 66.2
O=C1/C(=C/c2ccc(O)cc2)SC(=S)N1CCc1ccccc1 | 2.0 | . | 102.2*
C[C@@H]1CN([C@@H](C)CO)C(=O)c2cccc(NC(=O)C3CCCCC3)c2O[C@@H]1CN(C)S(=O)(=O)c1ccc(Cl)cc1 | 25.3 | -0.9 | 37.3
CCCC[C@@H](O)c1cc(OC)cc(=O)o1 | 8.5 | -31.4 | 12.9
Cc1noc(C)c1S(=O)(=O)Nc1cccc2c1O[C@H](CN(C)Cc1ccc3c(c1)OCO3)[C@H](C)CN([C@H](C)CO)C2=O | 0.6 | -18.7 | -2.3
COc1ccc(NC(=O)Nc2ccc3c(c2)C(=O)N([C@@H](C)CO)C[C@@H](C)[C@H](CN(C)S(=O)(=O)c2ccc(OC)cc2)O3)cc1 | -31.6 | 3.9 | -6.9
O=C(NCCCn1ccnc1)c1nn2c(C(F)(F)F)cc(-c3cccs3)nc2c1Br | -7.6 | . | 29.4
N#Cc1c(C(F)(F)F)cc(-c2ccccc2)nc1SCCC(=O)Nc1ccccc1 | 29.2 | . | 26.3
C[C@@H]1CN([C@H](C)CO)C(=O)Cc2cc(N(C)C)ccc2O[C@@H]1CN(C)S(=O)(=O)c1cccs1 | 6.1 | 68.8* | 7.7
COc1cc(-c2coc3cc(OCc4ccccc4)c(OC)c(O)c3c2=O)cc(O)c1OC | -31.1 | 31.5 | 27.8
COC(=O)c1ccc([C@H]2C(C#N)=C(N)C(C#N)(C#N)C3=CCC(C(C)(C)C)C[C@@H]32)cc1 (stereo not given in full) | 80.4 | 83.7* | 115.6*
Cc1ccc(S(=O)(=O)N[C@H](Cc2ccccc2)C(=O)CCl)cc1 | 15.7 | 9.4 | 98.2*
C[C@H]1CN([C@@H](C)CO)C(=O)Cc2cc(NC(=O)Cc3cn(C)c4ccccc34)ccc2O[C@@H]1CN(C)Cc1ccc(-c2ccccc2)cc1 | 41.6 | -18.2 | 121.9*
O=C(CCN1C(=O)c2cccc3cccc(c23)C1=O)N1CCN(c2ncccn2)CC1 | 30.5 | . | 7.9
C[C@@H]1CN([C@@H](C)CO)C(=O)Cc2cc(NC(=O)Nc3cccc4ccccc34)ccc2O[C@@H]1CN(C)Cc1ccc(C(F)(F)F)cc1 | 37.6 | 13.0 | 117.4*
